Experimental data from PubChem BioAssay.

What was measured:
[1] = test system: Botulinum neurotoxin type F light chain protease (Clostridium botulinum); assay: Clostridium botulinum type F light chain protease inhibitors, microsphere substrate cleavage, validation (AID 588459); conditions: multiplex microsphere protease substrate cleavage assay, flow cytometry; at 10 µM; active compounds read high
[2] = target: Botulinum neurotoxin type A (Clostridium botulinum) (UniProt P0DPI0); assay: BoNT/A light chain protease inhibitors, biochemical, multiplex microsphere flow cytometry, validation set (AID 588460); conditions: at 10 µM, active compounds read high
[3] = target: Lethal factor (Bacillus anthracis) (UniProt P15917); assay: Bacillus anthracis lethal factor inhibition, microsphere flow cytometry protease assay, validation at 10 µM (AID 588461); conditions: multiplex microsphere protease cleavage assay, active compounds read high

Measured: inhibition

Lethal factor (Bacillus anthracis), sequence (P15917 whole entry, looked up): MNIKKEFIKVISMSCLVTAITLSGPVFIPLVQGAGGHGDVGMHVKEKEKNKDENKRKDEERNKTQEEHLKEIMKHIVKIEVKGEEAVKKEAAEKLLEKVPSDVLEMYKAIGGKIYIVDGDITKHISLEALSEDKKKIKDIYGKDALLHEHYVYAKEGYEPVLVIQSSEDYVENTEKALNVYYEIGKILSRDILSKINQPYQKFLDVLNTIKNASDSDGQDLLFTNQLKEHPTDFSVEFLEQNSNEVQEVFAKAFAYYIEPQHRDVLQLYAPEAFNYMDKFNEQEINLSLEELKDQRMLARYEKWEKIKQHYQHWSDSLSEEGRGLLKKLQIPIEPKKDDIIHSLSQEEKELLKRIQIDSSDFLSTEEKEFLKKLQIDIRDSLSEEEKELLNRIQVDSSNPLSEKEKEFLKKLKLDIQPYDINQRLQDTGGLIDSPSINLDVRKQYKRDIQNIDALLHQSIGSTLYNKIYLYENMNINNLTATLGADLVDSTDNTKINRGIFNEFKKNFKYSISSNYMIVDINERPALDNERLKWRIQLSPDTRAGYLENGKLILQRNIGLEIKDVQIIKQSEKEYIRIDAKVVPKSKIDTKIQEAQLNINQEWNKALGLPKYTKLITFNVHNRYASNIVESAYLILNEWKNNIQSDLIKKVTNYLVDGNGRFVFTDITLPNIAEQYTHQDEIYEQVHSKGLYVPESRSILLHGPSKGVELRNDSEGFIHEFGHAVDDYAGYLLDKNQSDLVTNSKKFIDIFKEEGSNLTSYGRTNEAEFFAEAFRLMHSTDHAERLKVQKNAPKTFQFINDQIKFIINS
Botulinum neurotoxin type A (Clostridium botulinum), sequence (P0DPI0 whole entry, looked up): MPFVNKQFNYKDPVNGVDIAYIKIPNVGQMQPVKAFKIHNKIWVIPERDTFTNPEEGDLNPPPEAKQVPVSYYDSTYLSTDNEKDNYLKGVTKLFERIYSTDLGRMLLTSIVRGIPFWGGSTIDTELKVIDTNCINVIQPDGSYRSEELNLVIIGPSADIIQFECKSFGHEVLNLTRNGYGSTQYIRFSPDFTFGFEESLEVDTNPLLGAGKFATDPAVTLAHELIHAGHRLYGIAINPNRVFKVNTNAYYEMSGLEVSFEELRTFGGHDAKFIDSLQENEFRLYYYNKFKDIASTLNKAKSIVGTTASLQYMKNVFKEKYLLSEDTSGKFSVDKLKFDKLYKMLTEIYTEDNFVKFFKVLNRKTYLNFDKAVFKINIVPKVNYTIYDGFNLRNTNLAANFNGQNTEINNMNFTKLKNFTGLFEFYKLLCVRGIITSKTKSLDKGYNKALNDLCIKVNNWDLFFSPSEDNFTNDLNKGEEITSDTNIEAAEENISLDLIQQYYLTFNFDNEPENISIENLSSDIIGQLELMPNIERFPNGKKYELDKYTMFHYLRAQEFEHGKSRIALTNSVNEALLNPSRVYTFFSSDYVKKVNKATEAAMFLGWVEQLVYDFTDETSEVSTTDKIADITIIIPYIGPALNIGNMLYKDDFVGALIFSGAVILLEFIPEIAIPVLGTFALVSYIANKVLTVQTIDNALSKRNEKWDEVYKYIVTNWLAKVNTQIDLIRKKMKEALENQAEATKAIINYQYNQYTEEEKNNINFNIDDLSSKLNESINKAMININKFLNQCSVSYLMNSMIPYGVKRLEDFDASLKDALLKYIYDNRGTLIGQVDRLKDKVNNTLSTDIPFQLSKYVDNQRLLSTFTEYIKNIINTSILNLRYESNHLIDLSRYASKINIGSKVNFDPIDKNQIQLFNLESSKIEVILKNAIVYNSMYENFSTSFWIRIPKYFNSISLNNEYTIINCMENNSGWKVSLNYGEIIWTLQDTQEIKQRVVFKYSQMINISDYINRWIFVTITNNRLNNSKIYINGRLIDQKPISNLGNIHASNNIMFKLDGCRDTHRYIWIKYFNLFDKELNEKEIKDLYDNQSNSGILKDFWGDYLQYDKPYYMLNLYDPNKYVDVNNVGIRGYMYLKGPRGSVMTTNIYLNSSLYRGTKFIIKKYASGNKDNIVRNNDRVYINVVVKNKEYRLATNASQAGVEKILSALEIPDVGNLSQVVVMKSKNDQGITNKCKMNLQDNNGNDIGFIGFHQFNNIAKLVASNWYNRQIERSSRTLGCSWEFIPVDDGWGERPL

CC(=O)c1cccc2c(O)c(C3=Nc4ccccc4C3=O)[nH]c12
inactive: [1] -2.1% | [2] 0.6% | [3] 6.7%

CC(=O)Oc1c2occc2cc2ccc(=O)oc12
inactive: [1] -2.4% | [2] -1% | [3] -7.3%

COC(=O)c1ccc(NC(=O)C23CCC(C)(C(=O)O2)C3(C)C)cc1 (stereo not given)
inactive: [1] 0.4% | [2] -1.5% | [3] 2.4%

CSc1cccc(NC(=O)/C=C/c2ccccc2)c1
inactive: [1] -0.9% | [2] -2.3% | [3] -8.2%

CC(=O)Oc1cc(C(C)C)c(OCCN(C)C)cc1C
inactive: [1] 1.9% | [2] 2% | [3] 0.9%

O=C(OCCN1CCCC1)C1(c2ccccc2)CCCC1
inactive: [1] -3.9% | [2] -2.9% | [3] 2.6%

O=C(COc1ccccc1)N1CCN(c2ccccc2)CC1
inactive: [1] -3.8% | [2] 0% | [3] -0.7%

CC(C)Oc1ccc(C(CC(=O)O)c2ccc(F)cc2)cc1 (stereo not given)
inactive: [1] 5.2% | [2] 2% | [3] 0.9%

Cc1nc(-c2coc3c(CN(C)C)c(O)ccc3c2=O)cs1
inactive: [1] -2.2% | [2] -0.6% | [3] 10.3%

Cc1nnc(SCC(=O)N2CCCC(C(=O)c3ccc(Cl)cc3)C2)o1 (stereo not given)
inactive: [1] 2.8% | [2] 0.9% | [3] -6.4%

Oc1ccc(Cl)cc1Cc1cc(Cl)ccc1O
inactive: [1] 10% | [2] 4.5% | [3] 7.7%

CC(C)c1ccccc1OCCNC(=S)NC(=O)c1cccnc1
inactive: [1] 4.3% | [2] 1.6% | [3] 2.6%

CCOC(=O)c1ccc2[nH]c(C)c(CCC(C)=O)c(=O)c2c1
inactive: [1] -0.7% | [2] 0.3% | [3] 6%

C=C(C)C(=O)Nc1ccc(NC(C)C)cc1
inactive: [1] 0.4% | [2] -0.8% | [3] 5.7%

Cc1nc2sccn2c(=O)c1CCN1CCC(=C(c2ccc(F)cc2)c2ccc(F)cc2)CC1
inactive: [1] -6% | [2] -0.2% | [3] -7.2%

COc1cc2c(cc1OC)-c1nnc(C)n1C(C)(C)C2
inactive: [1] 0.7% | [2] 0.2% | [3] -2.5%

CC(C)NC[C@@H](O)c1ccc(O)c(O)c1
inactive: [1] -3.7% | [2] -0.5% | [3] -6.8%

CC(C)CCc1noc(CN2CCC(CCN3CCCC3=O)CC2)n1
inactive: [1] 1% | [2] 0.2% | [3] 3.1%

CC1(C)CC(CC(=O)O)(c2ccc(Cl)cc2)CCO1 (stereo not given)
inactive: [1] 2.5% | [2] -1.9% | [3] -4.6%

COc1cc(/C=C/C(=O)O)cc(S(=O)(=O)NCCCO)c1OC
inactive: [1] 1.9% | [2] 0.7% | [3] 2.3%

COc1ccc(CCNC(=O)c2ccc(Cl)cc2)cc1OC
inactive: [1] 0.6% | [2] -1.4% | [3] -4.6%

COc1ccccc1OCC(O)COC(N)=O (stereo not given)
inactive: [1] -3.8% | [2] -1.3% | [3] -6.8%

CN1CCCN=C1COC(=O)C(O)(c1ccccc1)C1CCCCC1 (stereo not given)
inactive: [1] -1.4% | [2] -0.9% | [3] -4.7%

CC(NC(=O)OCc1ccccc1)C(=O)N1CC(O)CC1C(=O)O (stereo not given)
inactive: [1] 3.2% | [2] -0.7% | [3] 1.4%

CCCNCC(O)COc1ccccc1C(=O)CCc1ccccc1 (stereo not given)
inactive: [1] 1.5% | [2] 0% | [3] -1.2%

CC(=O)Nc1nnc(S(N)(=O)=O)s1
inactive: [1] 5.4% | [2] -0.3% | [3] -2.6%

Cc1c(OCC(F)(F)F)ccnc1CS(=O)c1nc2ccccc2[nH]1 (stereo not given)
inactive: [1] -1% | [2] -0.5% | [3] -2.4%

C/C(=N/N1CCN(Cc2cccc3ccccc23)CC1)c1cccnc1
inactive: [1] 6.2% | [2] -0.9% | [3] -4%

C[C@]12CCC3C(CC=C4C[C@@H](O)CC[C@@]43C)C1CCC2[C@]1(C)CCC(=O)O1 (stereo not given in full)
inactive: [1] 0.6% | [2] -0.3% | [3] -5.1%

CC(OC(=O)c1cc(=O)[nH]c2ccccc12)C(=O)c1ccccc1 (stereo not given)
inactive: [1] 2.3% | [2] -2.4% | [3] -6.9%
